Where a name gives a salt, the structure may show the parent alone. ± gives the uncertainty stated by the source.
test system: FLX1; assay: cell viability z-score within plate (CellTiter-Glo), mean of 3 biological replicates; higher = higher viability relative to plate (less growth inhibition); settings: 2 µM; time (hr): 120
Description: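 FLX1 fibrolamellar carcinoma cells (DNAJB1-PRKACA fusion), 600 cells/well in 384-well plates, treated with a Selleck kinase inhibitor library (L1200) at 2 uM for 5 days (120 hr); viability by CellTiter-Glo. A z-score was computed within each plate and averaged over three biological replicates.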

SMILES | cell viability z-score within plate
CCOc1cc(C(=O)N2CCC(N3CCN(C)CC3)CC2)ccc1Nc1ncc2c(n1)N(C1CCCC1)c1ccccc1C(=O)N2C | 0.444 ± 0.17
CC[C@@H]1C(=O)N(C)c2cnc(Nc3ccc(C(=O)NC4CCN(C)CC4)cc3OC)nc2N1C1CCCC1 | -1.49 ± 0.57
Cc1cc(O)c2c(c1)C(=O)c1cccc(O)c1C2=O [Chrysophanic Acid] | 0.539 ± 0.3
N#Cc1c(O)c2c(-c3ccc(-c4ccccc4O)cc3)csc2[nH]c1=O | 0.457 ± 0.29
COc1ccc(CNC(=O)Nc2ncc([N+](=O)[O-])s2)cc1 | 0.771 ± 0.6
O=C(Nc1cccc(Cl)c1)Nc1ncc(CCNc2ncnc3ccsc23)s1 [SNS-314 Mesylate] | -2.37 ± 0.38
N#CC(=C(/N)Sc1ccccc1N)/C(C#N)=C(\N)Sc1ccccc1N | -1.01 ± 0.4
Cc1ccc(C(=O)Nc2cccc(C(F)(F)F)c2)cc1Nc1nc(-c2cccnc2)nc2c1cnn2C | -0.436 ± 0.34
CS(=O)(=O)c1cccc(CNc2nc(Nc3ccc4c(c3)CCC(=O)N4)ncc2C(F)(F)F)c1 | -2.81 ± 1.3
CO[C@H]1C[C@@H]2CC[C@@H](C)[C@@](O)(O2)C(=O)C(=O)N2CCCC[C@H]2C(=O)O[C@H]([C@H](C)C[C@@H]2CC[C@@H](OC(=O)C(C)(CO)CO)[C@H](OC)C2)CC(=O)[C@H](C)/C=C(\C)[C@@H](O)[C@@H](OC)C(=O)[C@H](C)C[C@H](C)/C=C/C=C/C=C/1C | -0.0698 ± 1.1
COc1cc(CCc2cc(NC(=O)c3ccc(N4CC(C)NC(C)C4)cc3)n[nH]2)cc(OC)c1 (stereo not given) | 1.18 ± 0.41
COc1cc(N2CCC(N)CC2)ccc1Nc1ncc(Cl)c(-c2c[nH]c3ccccc23)n1 | -0.695 ± 0.23
O=C(NOCC(O)CO)c1cc(Br)c(F)c(F)c1Nc1ccc(I)cc1F (stereo not given) | 0.628 ± 0.22
C=CC(=O)N1CCC[C@@H](n2nc(-c3ccc(Oc4ccccc4)cc3)c3c(N)ncnc32)C1 | 0.337 ± 0.4
C#Cc1cccc(Nc2ncnc3cc(OCCOC)c(OCCO)cc23)c1 | -0.584 ± 1.3
CNC(=O)Nc1ccc(-c2nc(N3CC4CCC(C3)O4)c3cnn(C4CCC5(CC4)OCCO5)c3n2)cc1 | 0.631 ± 0.77
Cc1[nH]c(/C=C2\C(=O)Nc3ccc(S(=O)(=O)N(C)c4cccc(Cl)c4)cc32)c(C)c1C(=O)N1CCN(C)CC1 | -0.214 ± 0.72
CCc1cc(Nc2nccc(-c3c(-c4ccc(OC)c(C(=O)Nc5c(F)cccc5F)c4)nc4ccccn34)n2)c(OC)cc1N1CCC(N2CCN(S(C)(=O)=O)CC2)CC1 | 0.744 ± 0.54
CN1CCN(S(=O)(=O)c2ccc(-c3cnc(N)c(C(=O)Nc4cccnc4)n3)cc2)CC1 | 0.448 ± 0.3
CCCNC(=O)Nc1ccc(Oc2ncnc3cc(OC)c(OC)cc23)cc1Cl | 0.704 ± 0.077

SMILES | cell viability z-score within plate
Cn1cc(C2=C(c3ccc(Cl)cc3Cl)C(=O)NC2=O)c2ccccc21 | -1.2 ± 0.71
CCn1c(=O)c(-c2ccc(-c3cncs3)cc2Cl)cc2cnc(Nc3ccc(N4CCN(C)CC4)cc3)nc21 | 0.491 ± 0.12
COc1ccc(-c2ccc3c(N4CCOCC4)nc(N4C[C@@H](C)O[C@@H](C)C4)nc3n2)cc1CO | 0.495 ± 0.19
CS(=O)(=O)N1CCN(Cc2cc3nc(-c4cccc5[nH]ncc45)nc(N4CCOCC4)c3s2)CC1 [Pictilisib (GDC-0941)] | 1.08 ± 0.18
Cc1[nH]c(/C=C2\C(=O)Nc3ccc(S(=O)(=O)Cc4c(Cl)cccc4Cl)cc32)c(C)c1C(=O)N1CCC[C@@H]1CN1CCCC1 | 0.00363 ± 0.67
CC1(COc2ccc3c(c2)ncn3-c2ccc3cccc(N4CCC(N)CC4)c3n2)COC1 | 0.0444 ± 0.77
O=C(c1ccc(Nc2nccc(-c3cc4ccccc4s3)n2)cc1)N1CCC(N2CCCC2)CC1 [IKK-16 (IKK Inhibitor VII)] | 0.237 ± 0.33
NCC(=O)Nc1ccc(-n2nc(C(F)(F)F)cc2-c2ccc3c(ccc4ccccc43)c2)cc1 | 0.225 ± 0.2
Cc1cc(C(C)Nc2ccccc2)c2nc(N3CCOCC3)cc(=O)n2c1 (stereo not given) | -0.144 ± 0.28
C[C@@H]1COC(Nc2ccc3ncnc(Nc4ccc(OCc5nccs5)c(Cl)c4)c3c2)=N1 [Varlitinib] | 0.0259 ± 0.81
N#C/C(=C\c1ccc(O)c(O)c1)C(=O)NCc1ccccc1 [AG-490 (Tyrphostin B42)] | -0.668 ± 1.4
COC(=O)c1ccc2c(c1)NC(=O)/C2=C(\Nc1ccc(N(C)C(=O)CN2CCN(C)CC2)cc1)c1ccccc1 [Nintedanib (BIBF 1120)] | 0.242 ± 0.43
CN1CCC(CNc2ccc3ncc(-c4cccc(OC(F)(F)F)c4)n3n2)CC1 [SGI-1776 free base] | 0.436 ± 0.2
Cn1cnc(N)c2ncnc1-2 [3-Methyladenine (3-MA)] | 0.219 ± 0.67
CS(=O)(=O)CCNCc1ccc(-c2ccc3ncnc(Nc4ccc(OCc5cccc(F)c5)c(Cl)c4)c3c2)o1 | 0.842 ± 0.23
Cc1nc(Nc2cnn(C3CCNCC3)c2)nc2c1N(C)C(=O)c1cc3ccccc3cc1N2C | 1.62 ± 0.12
O=C(NOC[C@H](O)CO)c1ccc(F)c(F)c1Nc1ccc(I)cc1F | -1.16 ± 0.84
O=C1NC(=O)[C@@H](c2cn3c4c(cccc24)CCC3)[C@@H]1c1c[nH]c2ccccc12 [Tivantinib (ARQ 197)] | -1.26 ± 0.51
CNC(=O)c1ccccc1Sc1ccc2c(/C=C/c3ccccn3)n[nH]c2c1 [Axitinib] | 0.834 ± 0.44
CNC(=O)c1cc(Oc2ccc(NC(=O)Nc3ccc(Cl)c(C(F)(F)F)c3)cc2)ccn1 [Sorafenib] | -1.7 ± 1.3

Source: the supplement of paper PMC9925115
